Assay results as given in PubChem BioAssay (NCI).
Compounds without any hit were thinned out: in the full panel of roughly 83,000, 20% have a hit.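 How to read the values: 0–100, growth inhibition (40 = 60% inhibited); 0, no net growth; -100 to 0, cell death (-40 = 40% of starting cells died; -100 = all dead).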 Unmarked numbers belong to inactive results. Active and inactive are the calls of the source. How the source made its calls: active means growth percent below 10; inactive means the rest.

How the values were obtained:
Assay in all cases: NCI-60 one-dose screen, 48 h (100 = growth as untreated, 0 = no growth, -100 = all killed)
Settings in all cases: 10 µM unless noted
HCT-15 colon = test system: HCT-15 colon
HT29 colon = test system: HT29 colon
SNB-75 CNS = test system: SNB-75 CNS
SNB-19 CNS = test system: SNB-19 CNS
U251 CNS = test system: U251 CNS
UACC-62 melanoma = test system: UACC-62 melanoma
LOX IMVI melanoma = test system: LOX IMVI melanoma
SK-MEL-28 melanoma = test system: SK-MEL-28 melanoma
PC-3 prostate = test system: PC-3 prostate
SK-MEL-5 melanoma = test system: SK-MEL-5 melanoma

Row | Compound | growth (HCT-15 colon) | growth (HT29 colon) | growth (SNB-75 CNS) | growth (SNB-19 CNS) [%] | growth (U251 CNS) | growth (UACC-62 melanoma) | growth (LOX IMVI melanoma) | growth (SK-MEL-28 melanoma) [%] | growth (PC-3 prostate) | growth (SK-MEL-5 melanoma)
1 | CCCc1cc(O)c2c3c(c(=O)oc2c1)CN(C)CC3 | 23.2% | 10.8% | -8.41% (active) | 44.4 | 16.7% | 37.8% | 30.9% | 56.4 |  | 
2 | CNC12C3C4C1C1C2C3C41C(=O)N[C@H](C(=O)N(C)[C@H](C[C@@H](OC(C)=O)c1nc(C(=O)N[C@@H](Cc2ccccc2)C[C@H](C)C(=O)OC)cs1)C(C)C)C1CC1 (some centres undefined) | 11.4% | -12.6% (active) | 26.9% | 33.4 | 10.1% | 13.9% | 0.284% (active) | 62.3 | 16.9% | 
3 | O=C1C(=Cc2cn(Cc3ccccc3)c3ccccc23)C(=O)N(Cc2ccccc2)C(=O)N1Cc1ccccc1 | 85.8% | 111% | 45% | 87.1 | 75.7% | 53.1% | 87.2% | 110 | 90.3% | 
4 | Cc1cc(N(CCCl)CCCl)ccc1C=Nc1ccccc1-c1ccccc1 | 79.4% | 89.3% | 66.1% | 77.9 | 63.3% | 6.46% (active) | 66.3% | 95.2 | 85.5% | 
5 | O=C(CC1(O)C(=O)N(Cc2ccccc2)c2ccc(Br)cc21)c1ccc(C(=O)NCC2CCC3(CC2)OOC2(CCCCC2)OO3)cc1 (centres undefined) | 2.73% (active) | -65.5% (active) | 15% | 56.1 | -85.4% (active) | 80.7% | -79.7% (active) | 77.4 | -36.3% (active) | 
6 | COC(=O)[C@@H](C)C[C@H](Cc1ccccc1)NC(=O)c1csc([C@@H](C[C@H](C(C)C)N(C)C(=O)[C@@H](NC(=O)[C@H]2CCCCN2C)c2ccc(F)cc2)OC(C)=O)n1 | 15.5% | 6.87% (active) | 30.7% | 74.8 | 4.87% (active) | 40% | 7.62% (active) | 49.6 | 15.8% | 
7 | CO[C@H]1CC[C@@]2(C)C(=CC[C@@H]3[C@@H]2CC[C@]2(C)C(=O)C(=O)C[C@@H]32)C1 | 103% | 106% | 103% | 94.8 | 104% | 92.5% | 92.5% | 117 | 84.2% | 
8 | Cc1ccc(C(=O)NCCCOc2ccc(N)cc2Cl)cc1S(=O)(=O)F | 89.4% | 101% | 75.1% | 95.1 |  | 100% | 85.5% |  | 105% | 97.2%
9 | CCN1C(=O)C(=C/C=C/c2ccccc2)C(=O)N(CC)C1=O | 62.6% | 66% | 96.8% | 69.9 | 54.9% | 79% | 17% | 104 | 61.7% | 
10 | COC(=O)CC12CC(NC(=O)c3csc([C@@H](C[C@H](C(C)C)N(C)C(=O)[C@@H](NC(=O)[C@H]4CCCCN4C)C(C)C)OC(C)=O)n3)(C1)C2 | 11.8% | 5.49% (active) | 59% | 37.8 | 17.3% | 49.7% | 23.3% | 59.4 | 30.2% | 
11 | CCn1c2ccccc2c2cc(C(=O)c3ccc(C)c4ccccc34)ccc21 | 15.7% | -7.41% (active) | 51% | 20.7 | 10.3% | 1.49% (active) | 1.21% (active) | 17.9 | 18.7% | 
12 | CCOC(=O)CCN(C)C1=Nc2ccc(Cl)cc2C(c2ccccc2)=[N+]([O-])C1 | 105% | 82% | 99.5% | 99.3 | 100% | 93.4% | 99.8% | 121 | 91% | 
13 | C[C@]12CC[C@@H]3c4ccc(Oc5nc(N6CC6)nc(N6CC6)n5)cc4CC[C@H]3[C@@H]1CCC2=O | 37.4% | 19.3% | 30.3% | 48.8 |  | 18.4% | -63.1% (active) | 63.5 | 53.8% | 5.82% (active)
14 | O=C(CC1(O)C(=O)Nc2ccc(Cl)cc21)c1ccc(C(=O)NCC2CCC3(CC2)OOC2(CCCCC2)OO3)cc1 (centres undefined) | 49.1% | 15.1% | -3.77% (active) | 30.3 | -54.2% (active) | 50.7% | 32.3% | 69.2 | -34.2% (active) | 
15 | CC[C@H](C)[C@@H]1OC(=O)C(C)(C)[C@H](O)[C@H](Cc2ccccc2)OC(=O)[C@H](C(C)C)OC(=O)[C@@H](NC(=O)c2cccc(NC=O)c2O)[C@@H](C)OC1=O | 36.2% | 48.4% | 63.9% | 49.5 | 41.2% |  | 38.1% |  | 43.9% | 
16 | COP(=O)(OC)C(O)c1ccc(Cl)cc1 (centres undefined) | 102% | 96.1% | 89.4% | 110 | 104% | 101% | 96.8% | 109 | 94.3% | 
17 | NC(N)=N/N=C\c1c[nH]c2ccc(Br)cc12 | 105% | 92.3% | 72.6% | 67.1 | 32.9% | 101% | 93.7% | 100 | 72.2% | 
18 | CC1(C)N=C(N)N=C(N)N1c1ccc(CCC(=O)Nc2ccc(S(=O)(=O)F)cc2)c(Cl)c1 | 48% | 15.5% | 59.4% | 42 | 35% | 16.9% | 15.3% | 50.4 |  | 22.2%
19 | CC[C@]12C=CCN3CC[C@@]4(c5ccc(OC)cc5N(C)[C@H]4[C@@](O)(C(=O)OC)[C@@H]1OC(=O)CCCC[P+](c1ccccc1)(c1ccccc1)c1ccccc1)[C@@H]32 | 99.3% | 2.65% (active) | -12.8% (active) | 12.7 | 10.9% | -6.54% (active) | 18.5% | 12.5 |  | -72.9% (active)
20 | c1ccc(CSC(c2ccccc2)c2ccccc2)cc1 | 106% | 84.1% | 119% | 104 |  | 103% | 100% |  | 104% | 112%
21 | CC[C@H](C)[C@H](NC(=O)c1nccn1C)C(=O)N(C)[C@H](C[C@@H](OC(C)=O)c1nc(C(=O)N[C@@H](Cc2ccccc2)C[C@H](C)C(=O)OC)cs1)C(C)C | 10.5% | -6.75% (active) | 15.8% | 37.3 | 9.94% (active) | 55.7% | 17.6% | 51.2 | 25.2% | 
